# Bioassay records from PubChem BioAssay.
# Compounds with a hit are over-represented: about 7.8% of the library has one in this group of screens.
# VACV Venus inh = vaccinia inhibition (Venus reporter) | hit rate 0.46% among 330,000 | Vaccinia virus Venus reporter expression, fluorescence | Potency, µM (titrated, usually from 36.5 µM), actives largely listed as inhibitors; calls by dose curve; tested in A549 cells; note: nearly all actives have a fitted effect of over 30% in size
# HCV inh = HCV inhibition; Potency, µM (doses to about 41.8 µM), hits mostly inhibitors; hit rate 3.4% among 340,000; Huh7.5.1 HCVcc-Cre infection, luciferase reporter, 44 h; active = well fitted inhibition curve with a large enough effect; inconclusive = small, poorly fitted or top-dose-only effect, or another doubt; inactive = no such curve, though single readings can be large or run the other way
#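 Cells (1,000/well) were plated 4 h before compound, then infected with HCVcc-Cre virus (~0.5 moi). After 44 h further culture, infection was read as luciferase luminescence following a 15 min substrate incubation at room temperature.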
# VACV mCherry inh = vaccinia inhibition (mCherry reporter) | Vaccinia virus mCherry reporter infection, fluorescence | Potency, µM (doses to about 36.5 µM), actives largely listed as inhibitors | hit rate 0.63% among 310,000 | AID 720579; calls by dose curve; tested in A549 cells; note: nearly all actives have a fitted effect of over 35% in size
# LASV entry inh = blocks Lassa virus binding to or entry into cells. Potency, µM (highest dose often 37.9 µM), hits mostly inhibitors. hit rate 1.2% among 300,000. AID 540256. Lassa virus pseudotype entry inhibition, cell reporter; calls by dose curve; tested in HEK293 cells; note: nearly all actives have a fitted effect of over 50% in size
# Marburg entry inh = Marburg virus entry inhibition. Potency, µM (series often up to 37.8 µM), actives largely listed as inhibitors. hit rate 1.8% among 300,000. Marburg virus pseudotyped entry inhibition, cell reporter. AID 540276; calls by dose curve; tested in HEK293 cells
# HCMV antiviral = blocks human cytomegalovirus replication; hit rate 4.5% among 410,000; HFF cells, HCMV-luciferase reporter, 72 h; hits give low values; activity change, negative = inhibition, % at 57.5 µM; in the data active = activity change below about -60%; inconclusive = no clear call, values can overlap the other calls; inactive = above about -39%
#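 Screen run at 2 compound doses on HFFs infected with reporter HCMV, MOI 1 PFU/cell. Luciferase activity from cell lysates at 72 h post infection gave inhibition relative to buffer-only and Salinomycin wells.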
# Numbers stand for hits; n = inactive; u = inconclusive; x = no result shown; [ ] = another dose, or the depositor's remark.
SMILES,VACV Venus inh,HCV inh,VACV mCherry inh,LASV entry inh,Marburg entry inh,HCMV antiviral
Cc1cccc(C(=O)Nc2c(C(=O)NCc3ccc(Cl)cc3)sc3nc(C)cc(C)c23)c1,n[7.34 µM],x,n[7.34 µM],u,u,-75.4
CCN1/C(=C/c2ccc3cc(C)ccc3[n+]2CC)Sc2ccc3sccc3c21,n,3.55µM,n,x,x,x
CC(=O)c1ccc(F)c(-c2cc(C)cc3c2OC(CNC(=O)Cn2nc(C)nc2C)C3)c1 (centres undefined),n,x,n,x,x,x
COc1ccc(Sc2nnc(-c3ccccc3)cc2C#N)cc1,u,n,x,n,n,n
COc1ccc(C(=O)C(CN2CCOCC2)c2ccccc2)cc1 (centres undefined),10µM,u,10µM,13µM,u,-99
COc1ccccc1NC(=O)NCc1ccco1,n,u,n,u,n,n
COC(=O)C1=C(C)N(Cc2cccc(C(F)(F)F)c2)C(=NCc2ccc3c(c2)OCO3)NC1c1ccc(F)cc1 (centres undefined),x,x,x,x,x,-85
Cc1cccc(-n2ncc3c2CCCC3NC(=O)CN2CCCC2=O)c1C (centres undefined),n,n,n,u,u,n
Cc1ccc(CNc2nc(CN3CCN(C=O)CC3)nc3ccccc23)o1,n,x,n,x,x,x
CC(=O)c1ccc(Nc2nc(C(N)Cc3ccc(C(F)(F)F)cc3)cs2)cc1 (centres undefined),u,x,n,x,x,-61
COc1ccc2cc(C(=O)N3CCN(Cc4ccc5c(c4)OCO5)CC3)[nH]c2c1,n,10µM,n,u,u,n
Cc1cc(N2CCC(C(=O)NCCC(C)C)CC2)n2nc(C)c(-c3ccc(Cl)cc3)c2n1,n,x,n,n,n,n
CCCCOc1c(Cl)cc(C(=O)N(Cc2ccc(C)o2)C2CCS(=O)(=O)C2)cc1Cl (centres undefined),n,x,n,n,u,-110
NC(=O)Nc1ccc(/C=C2\C=Cc3ccccc32)cc1,n,x,n,x,x,x
O=C1/C(=C\c2ccco2)SC(=S)N1C1CCS(=O)(=O)C1 (centres undefined),n,n,u,n,u,-73.5
C/C(=N/NC(=O)Cc1c(C)[nH][nH]c1=O)c1ccc(O)cc1,n,n,n,u,n,n
Cc1ccnc(NC(=O)Cc2ccc(-c3ccccc3)cc2)c1,x,3.98µM,x,x,x,-90.4
COc1cc(Nc2c3c(nc4ccccc24)CCC3)cc(OC)c1OC,u,u,u,n,u,-75
COc1ccc(CN2CCOc3ccc(CN4CCC(O)(c5cccnc5)CC4)cc3C2)cc1OC,n,x,n,x,x,x
COc1ccc(NC(=O)CN2CCN(Cc3ccc(F)cc3)S2(=O)=O)cc1Cl,n,x,n,n,x,n
COc1cc(S(=O)(=O)NCc2ccncc2)ccc1Br,n,u,n,u,u,-70
C=C(CC[C@]12OC(C(=O)O)C(O)(C(=O)O)C(C(=O)O)(O1)C(OC(=O)/C=C/[C@@H](C)C[C@@H](C)CC)C2O)[C@@H](OC(C)=O)[C@H](C)Cc1ccccc1 (some centres undefined),n,x,n,x,x,x
CC(C)(C)c1ccc(CNc2ccc([N+](=O)[O-])cn2)cc1,n,n,n,u,u,n
COCc1cc([C@@H]2C[C@H]3CN(c4ccccc4)C(=O)[C@]34CCCN24)ccc1OC,n,n,n,x,x,-94
COc1cccc2cc(-c3cn4c(n3)sc3cc(F)ccc34)c(=O)oc12,n,x,n,u,x,n
SMILES,VACV Venus inh,HCV inh,VACV mCherry inh,LASV entry inh,Marburg entry inh,HCMV antiviral
CCCc1cnc2c(c1SCc1cccc(F)c1)c(=O)n(C)c(=O)n2C,n,x,n,n,x,n
Cc1cc(C(=O)c2ccccc2)c(NC(=O)CCl)s1,n,u,n,n,1µM,n
Cc1cc(NC(c2cccnc2)c2ccc3cccnc3c2O)no1 (centres undefined),16µM,2.5µM,x,u,u,-104
O=C(C(=O)N1CCC(Cc2ccccc2)CC1)c1ccccc1Br,n,x,u,x,x,-63
CCc1ccccc1Nc1ncnc2ccccc12,n,u,n,u,n,n
COC(=O)CC=C[C@@H](C)[C@@H](C=NOC[C@@H](O)COCc1ccco1)NS(=O)(=O)c1ccc(C)cc1,x,x,x,x,n,x
COc1ccccc1N(C)S(=O)(=O)c1ccc(C(=O)N(C)Cc2cccc(OC)c2OC)cc1,n,x,n,x,x,u
CC(NC(=O)Cc1ccc(NC(=O)N2CCSc3ncccc32)cc1)c1ccccc1 (centres undefined),n,x,n,n,x,n
O=[N+]([O-])c1cccc(/C=N/Nc2nc(N3CCOCC3)nc(N3CCOCC3)n2)c1,n,n,n,n,u,-93
CC(C)(C)c1cc(C(=O)NNc2cccc(Cl)c2)n(Cc2ccccc2)n1,n,n,n,u,11µM,-73
CCc1cc2c(NCC(=O)O)ncnc2s1,n,n,x,n,n,n
CCCC(O)c1nnc(Nc2cccc(Cl)c2)s1 (centres undefined),x,x,x,x,x,n
O=[N+]([O-])c1cc(C(F)(F)F)cc([N+](=O)[O-])c1NCCNC(=S)Nc1ccc(Cl)c(Cl)c1,u,u,u,u,u,-93
ClCCn1cnc2c(SCc3ccccc3Cl)ncnc21,n,n,u,u,u,-76.3
COc1cc(/C=N/NC(=O)c2cc(-c3ccccc3)sc2N)cc(OC)c1OC,n,u,n,16µM,u,n
CCOC(=O)CNC(=O)CSc1ncnc2c1cnn2-c1ccc(Cl)cc1,n,n,n,n,n,n
O=C(NCc1ccc2c(c1)OCO2)C(=O)NCC1OCCN1S(=O)(=O)c1ccc(Br)cc1 (centres undefined),n,10µM,n,u,n,n
Cc1csc2c(N3CCN(C(=O)c4ccc(C(C)(C)C)cc4)CC3)ncnc12,x,u,x,x,x,-63
Cc1cc(C)n(CC(=O)NC2CCCc3c2cnn3-c2ccccc2F)n1 (centres undefined),x,n,x,x,x,n
O=S(=O)(Nc1ccc(C(F)(F)F)cc1)c1ccc2c(c1)OCCO2,n,x,n,n,n,n
Cc1ccc(NC(=O)Cn2cc(C(=O)c3ccco3)c3ccccc32)cc1,n[7.34 µM],x,n[7.34 µM],u,x,u
COc1cc(/C(C)=N/NC(=O)Cc2c(C)[nH][nH]c2=O)ccc1O,n,n,n,n,n,-66.6
CCC(C)NC(=O)CN(c1ccc(OC)cc1)S(=O)(=O)c1ccccc1 (centres undefined),n,n,n,n,u,n
CC(=O)c1c(O)cc(O)cc1CC(=O)O,n,0.891µM,n,x,x,n
COc1ccc([N+](=O)[O-])c(S(=O)(=O)c2ccc(Cl)cc2)n1,10µM,u,u,u,4.5µM,-100
NC(=O)C1CCN(C2=C(Cl)C(=O)c3ccccc3C2=O)CC1,x,2.51µM,x,u,u,n
